Results published in PubChem BioAssay AID1850 (Southern Research Specialized Biocontainment Screening …, 2009).
Among all 310,000 compounds or so, about 1,000 (0.32%) were called active. The list is a sample of the results. Entries with a potency or affinity are not part of this list. A number with no mark means an inactive call. How the calls were made is not given here.

Assay: PhoP regulon inhibitors, Salmonella typhi PhoP promoter GFP reporter, confirmatory (AID 1850);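 further: 0% = induced wells with vehicle and 100% = uninduced wells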
Settings: fluorescence, 4 h, at 50 µM, active compounds read high

| SMILES | inhibition [%] |
| --- | --- |
| CN(C(=O)COC(=O)c1ccc2[nH]c3c(c2c1)CCCC3)C1CCS(=O)(=O)C1 (stereo unspecified) | -8.01 |
| Cc1ccc(OCCCCN2CCC(C)CC2)cc1 | 15.9 |
| CCOc1cc(CNCCO)cc(Br)c1OCc1ccc(Cl)cc1Cl | 8.42 |
| CCOc1cc(CNCCc2ccc(S(N)(=O)=O)cc2)cc(Cl)c1OCc1ccccc1 | 13 |
| COc1cc(CNC(C)(C)CO)cc(Br)c1OCc1ccc(Cl)cc1Cl | 0.08 |
| COc1cc(CNCc2ccccc2)cc(Cl)c1OC | 4 |
| CC(C)c1ccc(Nc2c([N+](=O)[O-])c(=O)n(C)c3ccccc23)cc1 | 2.08 |
| Cc1ccc2nsnc2c1S(=O)(=O)NCc1ccncc1 | -2.24 |
| Cc1onc(-c2ccccc2)c1-c1nnc(-c2ccccc2C(F)(F)F)o1 | 0.63 |
| C=CCN(c1nc(C)cc(OC)n1)S(=O)(=O)c1ccc(C)cc1 | 0.2 |
| CC(C)(C)c1nnc(NC(=O)c2cccs2)s1 | 10.7 |
| Cc1nc2cc(C(F)(F)F)ccc2n1C | 1.93 |
| CN1CCN(c2ccc(C(F)(F)F)cc2N)CC1 | 2.28 |
| O=C(Nc1ccccc1C(=O)Nc1ccccn1)c1cc(F)c(F)cc1Cl | -1.17 |
| Cc1ccc[n+](-c2nc3ccccc3nc2[N-]S(=O)(=O)c2ccccc2)c1 | -11.4 |
| O=C(/C=C/c1ccc2c(c1)OCO2)c1cccnc1 | 0.98 |
| O=C(Cn1nc(C(F)(F)F)c2c1CCC2)Nc1ccccc1C(F)(F)F | -9.91 |
| COc1ccc(-c2c[n+](CC(=O)OC3CC(C)CCC3C(C)C)c3n2CCC3)cc1 (stereo unspecified) | 1.91 |
| CC1CCC(C(C)C)C(OC(=O)C[n+]2cc(-c3ccc(Cl)cc3)n3c2CCCCC3)C1 (stereo unspecified) | 10.8 |
| O=C(C[n+]1cc(-c2ccc(Cl)cc2)n2c1CCCCC2)c1ccccc1 | 1.54 |
| Cn1c(NC(=O)C[n+]2cc(-c3ccc(Cl)cc3)n3c2CCC3)cc(=O)n(C)c1=O | 11.1 |
| CCc1ccc(Nc2nnc(SCc3cc(=O)n4ccsc4n3)s2)cc1 | -7.77 |
| CCCCNCCCOc1cccc(Cl)c1 | 2.53 |
| CCCCNCCCOc1cc(Cl)ccc1Cl | 6.78 |

| SMILES | inhibition [%] |
| --- | --- |
| O=C(NCCO)c1cccc(Cl)c1 | -3.96 |
| O=C1CCC([N+](=O)[O-])C(c2cc3c(cc2Cl)OCO3)N1 (stereo unspecified) | 3.32 |
| COC(=O)c1cc(C(=O)c2ccc(Cl)cc2)n2c(=O)/c(=C\N(C)C)sc12 | 4.66 |
| O/N=C/c1ccc(OCc2ccccc2F)c(Cl)c1 | -2.37 |
| O/N=C/c1ccc(OCc2ccccc2)c(Br)c1 | 17.4 |
| Cc1cc(C)cc(NC(=O)CSc2nc3ccccc3nc2N2CCCC2)c1 | 11.5 |
| OCCNc1c2ccccc2nc2ccccc12 | 11.8 |
| Fc1cccc(NCCc2c[nH]c3ccccc23)n1 | 3.37 |
| OCCNc1c2c(nc3ccccc13)CCCC2 | -3.18 |
| CN(C)CCCNc1nc(-c2ccccc2)nc2ccccc12 | -2.17 |
| CNCCc1c[nH]c2ccccc12 | 10.1 |
| CN(C)CCCNc1c2c(nc3ccccc13)CCC2 | 5.26 |
| N#CCCN(C(=O)COC(=O)c1ccc(CNS(=O)(=O)c2ccc(F)c(Cl)c2)cc1)c1ccc(F)cc1 | -2.96 |
| Cc1ccc(CNC(=O)C2CCCN(c3nn4c(=O)cc(C)nc4s3)C2)cc1 (stereo unspecified) | -0.07 |
| CCC1=C2CC[C@H]3C(=O)N(C)C(=O)[C@H]3[C@H]2[C@@]2(Cc3ccccc3)C(=NCC(=O)OC)OC(=O)N2C1=O | -11.3 |
| CC(Sc1nnc(-c2ccccc2Br)o1)C(=O)N1CCOCC1 (stereo unspecified) | 0.36 |
| O=C(NCC1CCCO1)c1cccc(NC(=O)c2ccc(Br)cc2)c1 (stereo unspecified) | -6.91 |
| CC(C)c1ccc(NC(=O)CSc2nc3ccsc3c(=O)n2Cc2ccc(C(=O)O)cc2)cc1 | -12 |
| COC(=O)CC1=C(C(=O)OC)C(c2ccc3c(c2Cl)OCO3)C(C#N)=C(N)O1 (stereo unspecified) | -2.85 |
| CCC(=C(c1ccc(OC)cc1)c1ccc(OC)cc1)c1cn(CC(O)CN(CCO)CCO)c2ccccc12 (stereo unspecified) | 1.98 |
| COc1ccccc1-n1c(SCC(=O)Nc2ccc(F)cc2)nc2c(c1=O)SCC2 | 4.39 |
| C=CCn1c2ccccc2n2nc(C)c(=O)nc12 | 5.77 |
| COc1ccc(NC(=O)Cc2ccccc2)cc1 | -3.71 |
| COc1ccc(/C=C/C(=O)NCCCc2ccccc2)cc1 | 2.3 |

| SMILES | inhibition [%] |
| --- | --- |
| CCNC(=S)N1CCNC(=O)C1CC(=O)OC (stereo unspecified) | -0.49 |
| CCCSC(=S)NC1CCS(=O)(=O)C1 (stereo unspecified) | 14.2 |
| C=CCSC(=S)NC1CCS(=O)(=O)C1 (stereo unspecified) | 4.24 |
| COCCSc1nnc(NC(=O)C2CCCO2)s1 (stereo unspecified) | -16.4 |
| CC(=O)NC(c1ccc(C)cc1)c1cc(Cl)c2cccnc2c1O (stereo unspecified) | -5 |
| CN1CCN(C(c2cccnc2)c2ccc3cccnc3c2O)CC1 (stereo unspecified) | 4.05 |
| Oc1c(C(c2ccccn2)N2CCCCC2)cc(Cl)c2cccnc12 (stereo unspecified) | 20.3 |
| CN1CCN(C(c2ccccn2)c2cc(Cl)c3cccnc3c2O)CC1 (stereo unspecified) | -16.9 |
| Oc1c(C(c2ccc(Cl)cc2)N2CCCC2)cc(Cl)c2cccnc12 (stereo unspecified) | -16.5 |
| Oc1c(C(c2ccccn2)N2CCC(Cc3ccccc3)CC2)cc(Cl)c2cccnc12 (stereo unspecified) | -1.4 |
| CN1CCN(C(c2ccc(C(F)(F)F)cc2)c2cc(Cl)c3cccnc3c2O)CC1 (stereo unspecified) | 2.9 |
| CCN1CCN(C(c2ccc(C(F)(F)F)cc2)c2ccc3cccnc3c2O)CC1 (stereo unspecified) | -8.31 |
| CCOCCOC(=O)c1ccc(-n2cncn2)nc1 | 19.6 |
| Cn1c(NC(=O)CC2CCCCC2)cc(=O)n(C)c1=O | -13.1 |
| C/C(=N\Nc1nc2ccccc2[nH]1)c1ccc2c(c1)OCCO2 | 11.8 |
| COc1ccc(Br)cc1C(=O)NC(=S)Nc1c(C)n(C)n(-c2ccccc2)c1=O | 14.4 |
| CC1(c2ccccc2)NC(=O)N(CC(=O)NCCC2=CCCCC2)C1=O (stereo unspecified) | 0.28 |
| O=C(CC12CC3CC(CC(C3)C1)C2)NC(Cc1ccccc1)C(=O)O (stereo unspecified) | -9.42 |
| CNC[C@H](CC1CCCCC1)NC[C@H](NCCC1CCCC1)[C@H](C)O | 22.8 |
| CNC[C@H](CC1CCCCC1)NC[C@H](CO)NCCc1cccc(C(F)(F)F)c1 | 10.8 |
| CNC[C@H](CC1CCCCC1)NC[C@H](CO)NCC1(c2ccccc2)CC1 | -8.16 |
| CCC[C@@H](CNC)NC[C@H](Cc1ccccc1)NCCCCc1ccccc1 | 3.99 |
| CCC[C@@H](CN[C@@H](CNC)C(C)C)NCCCCc1ccccc1 | 16.7 |
| CC(C)n1nc(C(=O)OCC(=O)N(C)C2CCS(=O)(=O)C2)c2ccccc2c1=O (stereo unspecified) | -1.06 |

| SMILES | inhibition [%] |
| --- | --- |
| COCCn1c(SCc2cccc(F)c2)nc2cc(C(=O)OC)ccc2c1=O | 6.64 |
| O=C(c1cc(-c2cccc(O)c2)on1)N1CCCCCC1 | 14.9 |
| CN(C)S(=O)(=O)c1cccc(NC(=O)COc2ccc(C(=O)c3ccccc3)cc2)c1 | -35.4 |
| COc1ccc(CCn2c(-n3nc(C)cc3C)nc3c2c(=O)[nH]c(=O)n3C)cc1 | 0.46 |
| O=C(NCC(=O)N1CCCCC1)c1ccc(Br)o1 | 20.3 |
| N#C/C(=N\Nc1ccc(S(=O)(=O)N2CCOCC2)cc1)C(N)=S | 6.96 |
| O=C(Nc1ccc(SC(F)F)cc1)C1CC(=O)N(Cc2ccccc2)C1 (stereo unspecified) | 17.5 |
| OCC1(Cc2ccc(Cl)cc2)CCN(Cc2ccc(F)c(F)c2)CC1 | 1.77 |
| CCn1c(=O)n(CC)c2cc(NC(=O)c3ccccc3Cl)ccc21 | -4.48 |
| C/C(CC(=O)Nc1ccc2c(c1)OCO2)=N\NC(=O)OC(C)(C)C | 1.68 |
| Cc1ccc(C(=O)Nc2cccc(NC(=O)c3cccs3)c2)c(C)c1 | -6.14 |
| Cc1cc(C)c(S(=O)(=O)NCCCn2ccnc2)c(C)c1 | -3.5 |
| CCCCCCCCCCCCCCCC[n+]1cccc2ccccc21 | -4.68 |
| CCCCC[n+]1cccc2c3ccccc3ccc21 | 0.18 |
| O=C(C[n+]1cc(-c2ccc(F)cc2)n2c1CCC2)N1c2ccccc2Sc2ccccc21 | -2.79 |
| Cc1ccc(-c2c[n+](CC(=O)N3c4ccccc4Sc4ccccc43)c3n2CCC3)cc1 | 6.09 |
| COc1ccc(-c2c[n+](CC(=O)N3c4ccccc4Sc4ccccc43)c3n2CCC3)cc1 | 18.6 |
| O=C(C[n+]1cc(-c2ccccc2)n2c1CCC2)N1c2ccccc2Sc2ccccc21 | 13.9 |
| CC/C(=N\NC(=O)c1ccncc1)C12CC3CC(CC(C3)C1)C2 | 8.69 |
| CCOC(=O)N1CCC(=NNC(=O)COc2ccc(C#N)cc2)CC1 | -4.18 |
| COc1ccc(OC)c(CCNC(=O)c2sc3nc4n(c(=O)c3c2C)CCC4)c1 | 4.26 |
| Cc1ccc(/C=N/NC(=O)c2ccoc2C)s1 | 0.98 |
| Cc1occc1C(=O)N/N=C/c1ccc(Br)s1 | 1.4 |
| CC(/C=N\NC(=O)CN1CCN(S(=O)(=O)c2ccc(C)cc2)CC1)=C\c1ccccc1 | -12 |
